Assay results as given in the supplement of paper PMC8728848.
This is one part of a sample in which the strongest signals are shown more often than they occur.

How the values were obtained:
Assay in all cases: glycan array binding signal (z-score within array); higher = stronger binding
Details in all cases: glycan notation: IUPAC condensed, linker removed
[1] = biological target: Fuc(a1-2)Gal(b1-3)GlcNAc6S
How it was run: (§1)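 Columns mapping to the same glycan were averaged after glycan names were converted to IUPAC-condensed notation. The data come from 3228 arrays in the Consortium for Functional Glycomics database, limited to those with an available protein sequence. Binding is reported as a within-array Z-score averaged across arrays of one protein sequence and across linkers.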

[2] = biological target: Fuc(a1-2)Gal(b1-3)[Fuc(a1-4)]GlcNAc(b1-3)[Fuc(a1-3)[Gal(b1-4)]GlcNAc(b1-6)]Gal(b1-4)Glc
How it was run: as §1

[3] = biological target: Fuc(a1-2)Gal(b1-4)GlcNAc(b1-6)GalNAc
How it was run: as §1

[4] = biological target: Fuc(a1-2)Gal(b1-4)[Fuc(a1-3)]GlcNAc
How it was run: as §1

[5] = biological target: Fuc(a1-2)[Gal(a1-3)]Gal(b1-3)GlcNAc
How it was run: as §1

[6] = biological target: Fuc(a1-2)[Gal(a1-3)]Gal(b1-3)GlcNAc(b1-3)GalNAc
How it was run: as §1

[7] = biological target: Fuc(a1-2)[Gal(a1-3)]Gal(b1-4)GlcNAc
How it was run: as §1

[8] = biological target: Fuc(a1-2)[GalNAc(a1-3)]Gal(b1-4)GlcNAc(b1-2)Man
How it was run: as §1

[9] = biological target: Fuc(a1-2)[GalNAc(a1-3)]Gal(b1-4)GlcNAc(b1-3)GalNAc
How it was run: as §1

[10] = biological target: Fuc(a1-2)[GalNAc(a1-3)]Gal(b1-4)GlcNAc(b1-6)GalNAc
How it was run: as §1

[11] = biological target: Fuc(a1-2)[GalNAc(b1-3)]Gal
How it was run: as §1

[12] = biological target: Fuc(a1-3)[Gal(b1-4)]GlcNAc(b1-2)Man
How it was run: as §1

Gal(a1-3)Gal(b1-3)GlcNAc = biological target: Gal(a1-3)Gal(b1-3)GlcNAc
How it was run: as §1

[13] = biological target: Gal(a1-3)Gal(b1-3)GlcNAc(b1-2)Man(a1-3)[Gal(a1-3)Gal(b1-3)GlcNAc(b1-2)Man(a1-6)]Man(b1-4)GlcNAc(b1-4)GlcNAc
How it was run: as §1

[14] = biological target: Gal(a1-3)Gal(b1-4)GlcNAc(b1-6)GalNAc
How it was run: as §1

[15] = biological target: Gal(b1-3)GlcNAc(a1-6)Gal(b1-4)GlcNAc
How it was run: as §1

[16] = biological target: Gal(b1-3)GlcNAc(b1-3)Gal(b1-4)Glc
How it was run: as §1

[17] = biological target: Gal(b1-3)GlcNAc(b1-6)GalNAc
How it was run: as §1

[18] = biological target: Gal(b1-3)[Fuc(a1-4)]GlcNAc(b1-3)Gal(b1-3)[Fuc(a1-4)]GlcNAc
How it was run: as §1

[19] = biological target: Gal(b1-3)[Neu5Ac(a2-6)]GlcNAc(b1-4)Gal(b1-4)Glc
How it was run: as §1

[20] = biological target: Gal(b1-4)GalNAc(b1-3)[Fuc(a1-2)]Gal(b1-4)GlcNAc
How it was run: as §1

[21] = biological target: Gal(b1-4)GlcNAc(b1-2)[Gal(b1-4)GlcNAc(b1-6)]Man(a1-6)[GlcNAc(b1-4)][Gal(b1-4)GlcNAc(b1-2)[Gal(b1-4)GlcNAc(b1-4)]Man(a1-3)]Man(b1-4)GlcNAc(b1-4)[Fuc(a1-6)]GlcNAc
How it was run: as §1

[22] = biological target: Gal(b1-4)GlcNAc(b1-3)Gal(b1-4)GlcNAc(b1-2)Man(a1-3)[Gal(b1-4)GlcNAc(b1-3)Gal(b1-4)GlcNAc(b1-2)Man(a1-6)]Man(b1-4)GlcNAc(b1-4)GlcNAc
How it was run: as §1

Gal3S(b1-4)Glc = biological target: Gal3S(b1-4)Glc
How it was run: as §1

[23] = biological target: Gal3S(b1-4)[Fuc(a1-3)]GlcNAc6S
How it was run: as §1

Gal6S(b1-4)GlcNAc6S = biological target: Gal6S(b1-4)GlcNAc6S
How it was run: as §1

GalNAc(a1-3)Gal = biological target: GalNAc(a1-3)Gal
How it was run: as §1

GalNAc(b1-3)Gal = biological target: GalNAc(b1-3)Gal
How it was run: as §1

[24] = biological target: GalNAc(b1-3)Gal(a1-4)Gal(b1-4)GlcNAc
How it was run: as §1

[25] = biological target: GalNAc(b1-3)Gal(a1-4)Gal(b1-4)GlcNAc(b1-3)Gal(b1-4)Glc
How it was run: as §1

[26] = biological target: GalNAc(b1-3)Gal(a1-6)Gal(b1-4)Glc
How it was run: as §1

GalNAc3S(b1-4)GlcNAc = biological target: GalNAc3S(b1-4)GlcNAc
How it was run: as §1

[27] = biological target: GlcNAc(a1-4)Gal(b1-3)GlcNAc
How it was run: as §1

[28] = biological target: GlcNAc(a1-4)Gal(b1-4)GlcNAc(b1-3)Gal(b1-4)GlcNAc
How it was run: as §1

[29] = biological target: GlcNAc(b1-2)Man(a1-3)[GlcNAc(b1-2)Man(a1-6)]Man(b1-4)GlcNAc(b1-4)GlcNAc
How it was run: as §1

GlcNAc(b1-3)Gal = biological target: GlcNAc(b1-3)Gal
How it was run: as §1

GlcNAc(b1-6)GalNAc = biological target: GlcNAc(b1-6)GalNAc
How it was run: as §1

[30] = biological target: Man(a1-2)Man(a1-3)[Man(a1-2)Man(a1-6)]Man(a1-6)[Man(a1-2)Man(a1-2)Man(a1-3)]Man
How it was run: as §1

[31] = biological target: Man(a1-3)[Man(a1-6)]Man(a1-6)[Man(a1-3)]Man(b1-4)GlcNAc(b1-4)GlcNAc
How it was run: as §1

[32] = biological target: Neu5Ac(a2-3)Gal(b1-3)GalNAc(b1-3)Gal(a1-4)Gal(b1-4)Glc
How it was run: as §1

[33] = biological target: Neu5Ac(a2-3)Gal(b1-3)[Fuc(a1-4)]GlcNAc(b1-3)Gal(b1-3)[Fuc(a1-4)]GlcNAc
How it was run: as §1

Neu5Ac(a2-3)Gal(b1-4)Glc = biological target: Neu5Ac(a2-3)Gal(b1-4)Glc
How it was run: as §1

[34] = biological target: Neu5Ac(a2-3)Gal(b1-4)GlcNAc(b1-2)Man(a1-3)[Neu5Ac(a2-3)Gal(b1-4)GlcNAc(b1-2)Man(a1-6)]Man(b1-4)GlcNAc(b1-4)[Fuc(a1-6)]GlcNAc
How it was run: as §1

[35] = biological target: Neu5Ac(a2-3)Gal(b1-4)GlcNAc(b1-3)Gal
How it was run: as §1

[36] = biological target: Neu5Ac(a2-3)Gal(b1-4)GlcNAc(b1-3)Gal(b1-4)GlcNAc
How it was run: as §1

[37] = biological target: Neu5Ac(a2-3)Gal(b1-4)[Fuc(a1-3)]GlcNAc(b1-6)[Neu5Ac(a2-3)Gal(b1-3)]GalNAc
How it was run: as §1

[38] = biological target: Neu5Ac(a2-6)Gal(b1-4)GlcNAc(b1-2)[Neu5Ac(a2-6)Gal(b1-4)GlcNAc(b1-4)]Man(a1-3)[GlcNAc(b1-4)][Neu5Ac(a2-6)Gal(b1-4)GlcNAc(b1-4)Man(a1-6)]Man(b1-4)GlcNAc(b1-4)GlcNAc
How it was run: as §1

[39] = biological target: Neu5Ac(a2-8)Neu5Ac(a2-8)Neu5Ac(a2-3)[GalNAc(b1-4)]Gal(b1-4)Glc
How it was run: as §1

Neu5Ac(b2-6)GalNAc = biological target: Neu5Ac(b2-6)GalNAc
How it was run: as §1

B1: Cohesin-mDCIR (Macaca mulatta) (protein)
chain: GLDDLDAVRIKVDTVNAKPGDTVRIPVRFSGIPSKGIANCDFVYSYDPNVLEIIEIEPGDIIVDPNPDKSFDTAVYPDRKIIVFLFAEDSGTGAYAITKDGVFATIVAKVKEGAPNGLSVIKFVEVGGFANNDLVEQKTQFFDGGVNVGDTTEPATPTTPVTTPTTTDDLDAASFQKYSQLLEKMTTKDLVHTTLECVKKNMTTEETAWSCCPKNWKPFSSNCYFISTESASWQKSEKDCARMEAHLLVINTREEQDFIFQNLQEESAYFVGLSDPEGQRHWQWVDRTPYNESSTFWHPHEPSDPDERCVVLNFRKTPKRWGWNDVHCIVHQRSVCEMMKIHLHHHHHH
- glycan array binding signal (z-score) [1]: -0.407
- glycan array binding signal (z-score) [2]: -0.151
- glycan array binding signal (z-score) [3]: 0.7
- glycan array binding signal (z-score) [4]: 0.229
- glycan array binding signal (z-score) [5]: 3.96
- glycan array binding signal (z-score) [6]: -0.241
- glycan array binding signal (z-score) [7]: -0.349
- glycan array binding signal (z-score) [8]: -0.101
- glycan array binding signal (z-score) [9]: -0.338
- glycan array binding signal (z-score) [10]: 5.37
- glycan array binding signal (z-score) [11]: 3.27
- glycan array binding signal (z-score) [12]: -0.274
- glycan array binding signal (z-score) (Gal(a1-3)Gal(b1-3)GlcNAc): 8.73
- glycan array binding signal (z-score) [13]: -0.246
- glycan array binding signal (z-score) [14]: 6.42
- glycan array binding signal (z-score) [15]: -0.186
- glycan array binding signal (z-score) [16]: -0.363
- glycan array binding signal (z-score) [17]: 3.16
- glycan array binding signal (z-score) [18]: 4.89
- glycan array binding signal (z-score) [19]: -0.388
- glycan array binding signal (z-score) [20]: -0.103
- glycan array binding signal (z-score) [21]: -0.425
- glycan array binding signal (z-score) [22]: 4.39
- glycan array binding signal (z-score) (Gal3S(b1-4)Glc): 5.11
- glycan array binding signal (z-score) [23]: 1.55
- glycan array binding signal (z-score) (Gal6S(b1-4)GlcNAc6S): 0.096
- glycan array binding signal (z-score) (GalNAc(a1-3)Gal): 0.417
- glycan array binding signal (z-score) (GalNAc(b1-3)Gal): 2.45
- glycan array binding signal (z-score) [24]: 1.26
- glycan array binding signal (z-score) [25]: 0.862
- glycan array binding signal (z-score) [26]: 2.77
- glycan array binding signal (z-score) (GalNAc3S(b1-4)GlcNAc): -0.436
- glycan array binding signal (z-score) [27]: -0.401
- glycan array binding signal (z-score) [28]: -0.366
- glycan array binding signal (z-score) [29]: -0.313
- glycan array binding signal (z-score) (GlcNAc(b1-3)Gal): -0.352
- glycan array binding signal (z-score) (GlcNAc(b1-6)GalNAc): 1.02
- glycan array binding signal (z-score) [30]: -0.438
- glycan array binding signal (z-score) [31]: -0.439
- glycan array binding signal (z-score) [32]: -0.388
- glycan array binding signal (z-score) [33]: -0.418
- glycan array binding signal (z-score) (Neu5Ac(a2-3)Gal(b1-4)Glc): -0.444
- glycan array binding signal (z-score) [34]: -0.364
- glycan array binding signal (z-score) [35]: -0.377
- glycan array binding signal (z-score) [36]: -0.175
- glycan array binding signal (z-score) [37]: -0.363
- glycan array binding signal (z-score) [38]: -0.257
- glycan array binding signal (z-score) [39]: 0.263
- glycan array binding signal (z-score) (Neu5Ac(b2-6)GalNAc): -0.406
